# In PubChem BioAssay AID641 (Vanderbilt High Throughput Screening Facility, 2007):
# About 3,400 (5.9%) of roughly 58,000 compounds were called active.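 How the source made its calls: active means luminescence count or its row- and column-corrected plate score outside the 99.7% band of the plate's sample wells, on either side; inactive means the rest.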 This excerpt belongs to a sample that is enriched for actives.
# Target: D(1A) dopamine receptor (Homo sapiens) (UniProt P21728)
# Assay: D1 CRE-luciferase signal change, two-sided – cell-based, HEK293 D1, dopamine EC30, D1 allosteric modulator project, primary screen (AID 641)
# Conditions: dopamine EC30 potentiation, at 10 µM, actives deviate in either direction
# D(1A) dopamine receptor (Homo sapiens), sequence (P21728 whole entry, looked up): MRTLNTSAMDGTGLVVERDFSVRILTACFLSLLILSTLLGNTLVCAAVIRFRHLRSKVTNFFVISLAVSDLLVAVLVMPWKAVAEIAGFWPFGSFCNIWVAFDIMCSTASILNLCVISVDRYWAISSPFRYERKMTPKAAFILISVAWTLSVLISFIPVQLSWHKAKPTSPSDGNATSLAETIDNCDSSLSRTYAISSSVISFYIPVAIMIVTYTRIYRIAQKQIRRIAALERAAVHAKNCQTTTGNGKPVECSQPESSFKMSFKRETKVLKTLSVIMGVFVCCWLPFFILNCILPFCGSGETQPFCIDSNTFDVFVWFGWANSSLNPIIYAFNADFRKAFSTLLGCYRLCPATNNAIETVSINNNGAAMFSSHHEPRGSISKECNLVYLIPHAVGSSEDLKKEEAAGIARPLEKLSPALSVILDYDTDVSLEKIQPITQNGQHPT
row,SMILES,B-score
1,CS(=O)(=O)N(CC(=O)N1CCOCC1)c1ccc2c3c(cccc13)CC2,1.66 (inactive)
2,CC(c1cccnc1)N(CCN(C)C)C(=O)Nc1ccc(Cl)c(Cl)c1 (stereo not given),-1.22 (active)
3,COc1ccc(C(=O)n2nc(-c3ccc(Cl)cc3)nc2N)cc1OC,1.72 (inactive)
4,CC1(C)CC(=O)C(C=NCc2cccnc2)=C(O)C1,1.34 (inactive)
5,O=C1CCCC2=C1C(c1cccs1)n1nc(SCc3ccccc3)nc1N2 (stereo not given),0.252 (inactive)
6,CCC(=NC1CC(C)(C)NC(C)(C)C1)C1=C(O)CC(C)(C)CC1=O,-0.239 (inactive)
7,O=C(Cn1[nH]c(=O)c2ccccc2c1=O)Nc1cccc(-c2nnc3n2CCCCC3)c1,0.394 (inactive)
8,Cc1ccc(-c2noc(-c3ccccc3C(=O)NCC3CCCO3)n2)cc1 (stereo not given),-0.376 (inactive)
9,CC1CCCCN1CC(=O)NCc1ccc2c(c1)OCO2 (stereo not given),0.0178 (inactive)
10,O=C(CN1CCOCC1)Nc1cc(Cl)ccc1Cl,-0.306 (inactive)
11,COc1ccc(CCNC(=O)c2ccco2)cc1,1.58 (inactive)
12,COC(=O)[C@H](C(C)C)n1c(C)c(C(C)=O)c(C(C)=O)c1C,4.12 (active)
13,CCc1nnc(NC(=O)CSc2nnc(-c3ccncc3)n2Cc2ccccc2)s1,-0.0482 (inactive)
14,CCOC(=O)c1cnc(-n2nc(C)cc2C)nc1Nc1cccc(C(C)=O)c1,0.96 (inactive)
15,O=C(CN1CCOCC1)Nc1c2c(nc3c1CCC3)CCC2,2.06 (inactive)
16,O=C(Nc1nncs1)c1ccccc1NS(=O)(=O)c1cccs1,-0.0134 (inactive)
17,CCOC(=O)c1c(-c2ccc(C)cc2C)csc1NC(=O)CSc1nnnn1C,0.507 (inactive)
18,CCOc1cccc(C(=O)Nc2cccnc2)c1,0.108 (inactive)
19,COc1cc(OC)c(NC(=O)c2ccc(Br)o2)cc1Cl,-0.284 (inactive)
20,CCc1nnc(NC(=O)c2cccs2)s1,-1.13 (inactive)

row,SMILES,B-score
1,Cc1ccc(-n2nc3c(c2NC(=O)CCC2CCCCC2)CS(=O)C3)cc1 (stereo not given),-0.56 (inactive)
2,COC(=O)c1ccccc1NC(=O)C1CCN(S(=O)(=O)c2cc(OC)ccc2OC)CC1,16.9 (active)
3,CCOc1ccc(-c2nnn(CC(=O)N3CCN(c4ccc(OC)cc4)CC3)n2)cc1OCC,3.84 (active)
4,C1=C(CCNc2ncnc3c2cnn3-c2ccccc2)CCCC1,-1.37 (inactive)
5,c1ccc(-c2nnc3n2NC(c2ccc4c(c2)OCO4)S3)cc1 (stereo not given),7.49 (active)
6,CCOc1ccc2c(c1)cc(CN(C(=O)CC)C1CCCCC1)c1nnnn12,12.6 (active)
7,Cc1ccc(C2CC(c3cccc(C)c3)n3nc(N)nc3N2)cc1 (stereo not given),6.52 (active)
8,CC1(C)CN=C(N2CCN(c3ncnc4sc5c(c34)CCCC5)CC2)S1,-0.977 (inactive)
9,CS(=O)(=O)N(C(=O)NC(=O)NC1CCS(=O)(=O)C1)C1CCCCC1 (stereo not given),-3.24 (active)
10,CCOc1cc(NC(=O)c2ccco2)c(OCC)cc1NC(=O)COc1ccccc1,-0.0288 (inactive)
11,O=C(O)[C@@H]1CCCN1c1ncnc2sc3c(c12)CCC3,-0.0144 (inactive)
12,CC(C)(CNCC(O)c1ccccc1)N1CCOCC1 (stereo not given),0.153 (inactive)
13,CCC(=O)c1cc2c(cc1NC(=O)c1cccs1)OCCO2,1.41 (inactive)
14,Cc1cccc(NC(=O)CSC(N)=O)c1C,-0.0507 (inactive)
15,CS(=O)(=O)NCc1ccc(C(=O)NCc2ccccc2)cc1,0.452 (inactive)
16,COC(=O)C(C)Sc1ccc2nnc(-c3cccc(F)c3)n2n1 (stereo not given),0.378 (inactive)
17,COc1ccc(OC)c(C(c2nnnn2C(C)(C)C)N2CCc3ccccc3C2)c1 (stereo not given),-4.02 (active)
18,CNC(=O)CSc1nnc(CCc2ccccc2)n1-c1ccccc1,0.762 (inactive)
19,O=C(Cn1nc(Cc2cccnc2)c2ccccc2c1=O)NCC1COc2ccccc2O1 (stereo not given),0.362 (inactive)
20,CCc1ccc(-c2nnn(Cc3nn[nH]n3)n2)cc1,-0.837 (inactive)
